Compound activity: PubChem BioAssay, The Scripps Research Institute Molecular Screening Center
Hits are enriched below; roughly 3.5% of the tested compounds scored in any of these assays.
FBW7 activator: activators of human E3 ligase FBW7; 650,000 compounds, 0.13% hits; AID 1259310; AlphaScreen FBW7–phospho-cyclin E peptide binding, activator screen; normalized activity (activation), % at 26.1 µM; in the data active = normalized activity above about 1.9%;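 also: purified mutant Fbw7 with reduced substrate affinity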
MITF primary: blocks human microphthalmia-associated transcription factor; AlphaScreen MITF homodimerization, bead proximity signal; inhibition, % at 2.6 µM; 650,000 compounds, 0.91% hits; AID 1259374; in the data active = inhibition above about 50%
Target sequence (O75030 whole entry, looked up): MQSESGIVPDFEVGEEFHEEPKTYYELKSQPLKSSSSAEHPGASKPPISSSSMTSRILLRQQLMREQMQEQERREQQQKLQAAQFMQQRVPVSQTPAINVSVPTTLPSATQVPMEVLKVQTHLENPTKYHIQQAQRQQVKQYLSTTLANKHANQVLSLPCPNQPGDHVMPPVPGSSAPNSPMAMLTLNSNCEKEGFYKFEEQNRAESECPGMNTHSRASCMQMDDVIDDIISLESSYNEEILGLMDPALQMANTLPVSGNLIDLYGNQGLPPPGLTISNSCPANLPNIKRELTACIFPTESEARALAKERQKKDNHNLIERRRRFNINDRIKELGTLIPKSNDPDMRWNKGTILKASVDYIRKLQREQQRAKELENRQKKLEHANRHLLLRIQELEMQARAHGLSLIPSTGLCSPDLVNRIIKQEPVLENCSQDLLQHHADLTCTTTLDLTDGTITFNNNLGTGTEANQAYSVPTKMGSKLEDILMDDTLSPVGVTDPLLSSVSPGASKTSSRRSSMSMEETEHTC
GPR151 ag: activates the human receptor GPR151; activation, % at 11.2 µM; PathHunter beta-arrestin GPR151 cells, luminescence; 650,000 compounds, 1% hits; Q8TDV0; AID 1508602; in the data active = activation above about 4.9%
TEAD-YAP block: TEAD-YAP interaction inhibition | HEK-TIYL cells, TEAD-Gal4/YAP UAS-luciferase luminescence | inhibition, % at 9.12 µM | 640,000 compounds, 1.4% hits | AID 1259422; in the data active = inhibition above about 32%
Hits are given with their value; i = inactive.

SMILES	FBW7 activator	MITF primary	GPR151 ag	TEAD-YAP block
Cc1c(C(=O)Nc2cccc(Cl)c2)nnn1-c1ccccc1F	i	i	i	i
COc1ccc(OCC2c3cc(OC)c(OC)cc3CCN2C(=O)c2cccc(C(F)(F)F)c2)cc1 (stereo unspecified)	i	i	i	i
c1ccc2[nH]c(CNc3nc(Nc4ccc(N5CCOCC5)cc4)nc4c3ncn4C3CCCCC3)nc2c1	i	i	i	i
Cc1c(C(=O)N2CCN(Cc3ccccc3)CC2)sc2ncnc(N3CCN(c4ccccn4)CC3)c12	i	i	i	37
Nn1c(SCC(=O)N2CCCC2)nnc1-c1ccc(Cl)cc1Cl	i	i	i	i
CCCCc1ccc(C(=O)Oc2ccc(C(=O)OC)cc2)cc1	i	i	i	i
CCOc1ccc(S(=O)(=O)N/N=C(\C)c2ccc3ccccc3c2)cc1	i	i	i	i
COc1ccc2oc(=O)cc(CN3CCCCC3)c2c1	i	i	i	i
N#C/C(=C\c1cn(Cc2ccccc2)c2ccccc12)c1nc2ccccc2[nH]1	i	i	i	i
COc1ccc(C(C)C)cc1-c1cnc2ccc(NCc3ccco3)nn12	i	i	i	59
CCCCc1ccc(C(=O)Nc2cnc3ccccc3c2)cc1	i	i	i	39.6
COc1ccc(C(=O)[C@@H]2[C@@H](c3ccsc3)C(C#N)(C#N)[C@H]3C=Cc4ccccc4N23)cc1	i	i	i	60
CCOC(=O)c1c(NC(=O)CC)sc2c1CC(C)(C)OC2	i	i	i	i
COc1cc(Nc2nc(Nc3ccc(-n4ccnc4)cc3)nc3c2ncn3-c2ccsc2)cc(OC)c1OC	i	i	i	44
O=C(Nc1nc2ccccc2s1)c1ccccc1	i	i	i	32
CC1=C(C(=O)Nc2cccnc2)C(c2ccccc2[N+](=O)[O-])n2nc(-c3ccco3)nc2N1 (stereo unspecified)	i	i	i	i
O=C1C(=O)N(CCc2ccccc2)C(c2ccc(Cl)cc2)/C1=C(/O)c1ccc(Cl)cc1 (stereo unspecified)	i	i	i	i
CC(NC(=O)CN1CCN(c2cccc(Cl)c2)CC1)c1ccccc1 (stereo unspecified)	i	i	i	i
CCc1ccc(N2CC(C(=O)NCC(C)(C)CNC(=O)C3CC(=O)N(c4ccc(CC)cc4)C3)CC2=O)cc1 (stereo unspecified)	4.5	i	i	i
O=C1CCc2ccc(OCc3cn4ccccc4n3)cc21	i	i	i	58
O=C(CN1CCCc2ccccc21)N/N=C/c1ccco1	i	i	i	68
COc1ccc([N+](=O)[O-])cc1NC(=O)COc1ccc(Br)cc1C	i	i	i	84
Cc1ccc(/C=N/NC(=O)c2ccncc2)c(O)c1	i	56.5	i	i
C=CCNC(=O)c1cc(-c2ccc3c(c2)OCO3)on1	i	i	i	i
O=[N+]([O-])c1cccc(/C=N\Nc2ccccn2)c1	i	i	i	i
SMILES	FBW7 activator	MITF primary	GPR151 ag	TEAD-YAP block
N#Cc1ccc(-c2cnc3ccc(NCCCO)nn23)cc1	i	i	i	50
COc1ccccc1Oc1nnnn1-c1ccc(C(=O)O)cc1	i	i	i	i
O=C(/C=C/Nc1ccc(F)cc1F)c1ccco1	i	i	i	64
Cc1ccc(/C=C2\CC/C(=C\c3ccc(C)o3)C2=O)o1	i	58	i	i
COc1cc(OC)cc(C2=NC3(CCCCC3)NC2=S)c1	i	i	i	i
COCCOC(=O)C1=C(C)Nc2ccc(C)cc2S1	i	i	i	i
CCN1CCN(S(=O)(=O)c2cc(C(=O)Nc3ccc(Oc4ccccc4)cc3)ccc2F)CC1	i	i	i	65.6
CCc1ccc2nc(N3CCC(C(=O)N4CCCC4)CC3)sc2c1	i	i	i	48
O=C(CSc1nc(-c2ccco2)cc(C(F)(F)F)n1)Nc1cccnc1	i	i	i	48
COc1ccc(-c2noc(-c3ccco3)n2)cc1	i	i	i	60
O=C(Nc1cc([N+](=O)[O-])ccc1F)c1cccc(Br)c1	i	i	i	i
CCNc1cc(C)nc(NCCNC(=O)Nc2cc(Cl)ccc2OC)n1	i	i	i	33
CCCCOc1ccc(-c2nc(CCC)no2)cc1	i	i	i	i
CC(C)c1ccc(OCC(=O)NCCc2nc3ccccc3[nH]2)cc1	i	i	i	i
